# Laboratory results reported in PubChem BioAssay AID463173 (ICCB-Longwood Screening Facility, Harvard Medical School, 2010).
# The campaign covered roughly 52,000 compounds. About 1,700 (3.3%) were called active. Cut-off read from the data, not from the text of the source: active = survival mostly below about 52% (no sharp cut-off); inactive = mostly above about 56%. Shown is part of a subset that was picked to be rich in actives.
# System: Wild type
# Experiment: S. aureus survival, RN4220 and DeltatarO strains – OD600, teichoic acid synthesis inhibitors, primary screen (AID 463173)
# Details: S. aureus RN4220 wild type/DeltatarO growth, OD600, 18 h, hits give low values, screened at 18.75 µg/mL (by protocol)
row,Structure (SMILES),survival
1,Cc1cc2c(cc1S(=O)(=O)NCc1ccc(F)cc1)n(C)c(=O)c(=O)n2C,85% (inactive)
2,CCOc1ccccc1CN1CCc2nc(N3CCN(c4ccccc4F)CC3)ncc2C1,-6% (active)
3,CCOc1ccc(NC(=O)CCSc2nc(-c3ccc4c(c3)OCO4)cc(C(F)(F)F)n2)cc1,72% (inactive)
4,CCn1cc(C(=O)Nc2cccc(Cl)c2)c2cc(OC)c(OC)cc2c1=O,76% (inactive)
5,CCCCNC(=O)CSc1c2c(nc3ccc(Cl)cc13)CCCC2,66% (inactive)
6,CCN(C(=O)CSc1nnc(-c2cc(OC)c(OC)c(OC)c2)o1)c1ccccc1,87% (inactive)
7,Cc1ccc(OC(=O)c2cc(-c3ccccc3)nc3ccc(C)cc23)cc1,61% (inactive)
8,Cc1oc(-c2cccc(Cl)c2)nc1CN1CCC(C(=O)NC(C)C)CC1,92% (inactive)
9,CCN(CC)c1nc(-c2ccc(C(C)(C)C)cc2)nc2ccccc12,-2% (active)
10,CCC(Sc1ncnc2sc3c(c12)CCCC3)C(=O)OC(C)C (stereo not given),-2% (active)
11,Nc1ncc(S(=O)(=O)Nc2ccc(F)cc2F)cn1,82% (inactive)
12,O=C(c1ccc2c(Cl)c3c(nc2c1)CCCC3)N1CCN(c2ccccc2F)CC1,0% (active)
13,Cc1ccc(NCc2nc3ccccc3n2CCOc2ccccc2)cc1,-20% (active)
14,O=C(Cn1ccc2cc(S(=O)(=O)N3CCCCC3)ccc21)NCCc1ccccc1Cl,-6% (active)
15,CCCOc1ccc(NC(=O)CC2C(=O)N(c3ccc(C)cc3)C(=O)N2C(C)C)cc1 (stereo not given),133% (inactive)
16,CCOC(=O)c1ccc(Nc2nc(C)cc(C)n2)cc1,87% (inactive)
17,COc1ccc(NC(=O)c2cc(C)nc3c2c(C)nn3-c2cccc(Cl)c2C)c(OC)c1,85% (inactive)
18,O=C(Cn1c(-c2cccs2)cc2ccccc21)NCc1ccccc1Br,120% (inactive)
19,CCSc1nc2ccccc2c(OCc2ccc(Cl)cc2)c1C(=O)OC,88% (inactive)
20,Cc1ccc(Sc2c(C)nn(-c3ccccc3)c2OC(=O)C(C)(C)C)cc1,-6% (active)

row,Structure (SMILES),survival
1,Cc1ccc(C(=O)c2oc3ccccc3c2NC(=O)Cc2ccccc2)cc1,53% (inactive)
2,CCOC(=O)c1noc2ncnc(N3CCN(c4cccc(Cl)c4)CC3)c12,75% (inactive)
3,CC(=O)Nc1c(C)nn(-c2ccccc2)c1N1CCC(C(=O)NCc2ccc(Cl)cc2)CC1,81% (inactive)
4,Cc1nc2c(C(=O)NCCc3ccccc3)c[nH]n2c(=O)c1Cc1ccc(F)cc1Cl,-15% (active)
5,CCOC(=O)c1c(C)oc2nc(C)nc(N3CCN(c4ccc(OC)cc4)CC3)c12,68% (inactive)
6,CCCCC(=O)Nc1ccc(OCc2cc(=O)n3c(C)csc3n2)cc1,87% (inactive)
7,CC(C(=O)NCC1CCCO1)N(C(=O)c1snc(C(N)=O)c1N)c1cccc(F)c1 (stereo not given),101% (inactive)
8,Cc1ccc(-c2onc(C)c2C)cc1S(=O)(=O)NCc1ccc(N(C)C)cc1,-4% (active)
9,COc1ccc(-c2noc(-c3ccc(N4CCC(C)CC4)c([N+](=O)[O-])c3)n2)cc1OC,89% (inactive)
10,CCOc1ccccc1CC1C(=O)Nc2ccc(Br)cc21 (stereo not given),73% (inactive)
11,Cc1cc(C)cc(OCC(=O)Nc2nc(-c3ccc(F)cc3)ns2)c1,89% (inactive)
12,Cc1cc(C)c(NC(=O)CSc2nc3ccccc3nc2N2CCCCC2)c(C)c1,38% (inactive)
13,CCN(CC)c1nc2c(S(=O)(=O)c3ccccc3)nnn2c2ccc(Cl)cc12,9% (active)
14,CC1CCN(S(=O)(=O)c2ccc(S(=O)(=O)N3CCCN(Cc4ccccc4)C3)cc2)CC1,107% (inactive)
15,COC(=O)C1=NN(C(=O)c2cccc(OC)c2)C(C)(O)C1 (stereo not given),123% (inactive)
16,CCCSc1nnc2c(n1)OC(c1ccc(Br)s1)Nc1ccccc1-2 (stereo not given),88% (inactive)
17,COc1cc2ccccc2cc1C(=O)Nc1ccc2oc(-c3ccc(Cl)cc3)nc2c1,91% (inactive)
18,CC1Cc2ccccc2N1S(=O)(=O)c1nnc(NC(=O)c2ccccc2)s1 (stereo not given),18% (inactive)
19,CCn1ccc2cc(S(=O)(=O)N3CCC(C(=O)NCc4ccc(OC(C)C)cc4)CC3)ccc21,69% (inactive)
20,COc1ccc(CNC(=O)CSc2n[nH]c(-c3ccc(F)cc3)n2)cc1,120% (inactive)

row,Structure (SMILES),survival
1,Cc1cc(C)cc(NC(=O)Cn2nnc(C(=O)NCc3ccccc3Cl)c2N)c1,77% (inactive)
2,CC(C)N(C(=O)Cn1cc(S(=O)(=O)Cc2ccc(Br)cc2)c2ccccc21)C(C)C,80% (inactive)
3,CCN1CCN(c2cc(C)c3cc(NC(=O)c4cc(Cl)ccc4OC)ccc3n2)CC1,2% (active)
4,Cc1c(Cl)cccc1-n1ncc(C(=O)N2CCN(C)CC2)c1C1CCN(C(=O)OC(C)(C)C)CC1,87% (inactive)
5,Cc1cccc(Nc2nnc(-c3ccc(C)c(S(=O)(=O)N4CCN(C)CC4)c3)c3ccccc23)c1,147% (inactive)
6,CCOC(=O)Cn1c(=O)sc2ccccc21,116% (inactive)
7,CCC(=O)N1CCc2cc(S(=O)(=O)NC(Cc3ccccc3)C(=O)NCc3ccc(F)cc3)ccc21 (stereo not given),83% (inactive)
8,Cc1ccc(OC(=O)c2snnc2C)cc1C,117% (inactive)
9,Cc1cccc(CN2CCN(CC(=O)Nc3c(C)cccc3C)S2(=O)=O)c1,134% (inactive)
10,CCC(Oc1ccccc1-c1nnc(-c2ccccc2)o1)C(=O)Nc1ccc(C(C)=O)cc1 (stereo not given),118% (inactive)
11,Cc1ccc2nc(-c3ccccn3)c(Nc3ccc(F)cc3)n2c1,16% (active)
12,COC(=O)c1c(NC(=O)C(C)Oc2ccc(Cl)c(C)c2)sc(C)c1C (stereo not given),10% (active)
13,Cc1ccc(CCNC(=O)c2cc3c(s2)-c2ccccc2OC3)cc1,95% (inactive)
14,COc1ccc(-c2noc(-c3ccc(NCCc4ccccc4)c([N+](=O)[O-])c3)n2)cc1,84% (inactive)
15,COc1ccc(NC(=O)Nc2nnc(N(CC(C)C)CC(C)C)s2)c(OC)c1,96% (inactive)
16,O=C1CC(c2ccc3c(c2)OCO3)CC2=C1C(c1ccncc1)Nc1ccccc1N2 (stereo not given),81% (inactive)
17,CC(=O)Nc1c(C)nn(-c2ccccc2)c1N1CCC(C(=O)NCc2cccc(F)c2)CC1,1% (active)
18,CCOC(=O)N1CCN(C(=O)c2cnn(-c3cccc(F)c3)c2-n2cccc2)CC1,81% (inactive)
19,CCCc1nc(C(C#N)c2ccc(F)cc2)c2nnn(Cc3ccccc3)c2n1 (stereo not given),109% (inactive)
20,Cc1nc(SCC(=O)Nc2nsc(-c3ccc(C(C)(C)C)cc3)n2)c2c3c(sc2n1)CCCC3,92% (inactive)
